Measurements from PubChem BioAssay (NCATS).
Inconclusive results are not listed. Calls of active or inactive are those of the source. Unless noted, calls come from the whole dose curve; as a rule, active = well fitted curve in the direction sought with a large enough effect; inconclusive = small, poorly fitted or top-dose-only effect, or another doubt; inactive = no such curve, though single readings can be large; an effect the other way counts as inactive or inconclusive.

Legend:
[1] = biological target: Lysosomal acid glucosylceramidase (Homo sapiens) (UniProt P04062); experiment: Glucocerebrosidase-p2 (AID 348; in the data active = potency below about 10 µM; note: potency is the fitted concentration of half-maximal effect); conditions: purified GBA, blue fluorogenic substrate, 40 min
Procedure, shortened: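 Normal human glucocerebrosidase (0.2 nM) with blue fluorogenic substrate (80 uM final) in citrate/phosphate pH 5.9 with 10mM sodium taurocholate, 0.01% tween-20; 40 min RT, NaOH/glycine stop; fluorescence Ex 365/Em 440; AC50 from a titration from 0.6 nM upwards.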

[2] = AP1 Signaling Pathway (AID 357; active = well fitted curve in either direction with a large enough effect, not every such curve was filed as active;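 note: ME-180 reporter cells stimulated with EGF at its EC50 level; % is set by controls: 0 for no effect and ±100 for the full control effect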); conditions: ME-180 AP-1-bla reporter, EGF-induced, beta-lactamase ratio, 5 h; at 7.69 µM (top of the series) unless noted
Procedure, shortened: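 In this screen, ME-180 cells in Opti-MEM with 0.5% dialyzed FBS received EC50 EGF and compound titrations for 5 h. AP-1 reporter beta-lactamase was detected via CCF4 ratio, giving AC50 for positive and negative modulators.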

[3] = biological target: Glucocorticoid receptor (Homo sapiens) (UniProt P04150); experiment: GR-GFP Redistribution (AID 450;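 active = compounds whose dose series gives a full or clear partial fitted curve of increased nuclear translocation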; note: potency is the fitted concentration of half-maximal effect); conditions: U2OS GR-GFP nuclear translocation, laser cytometry, 2 h
Chain of Glucocorticoid receptor (Homo sapiens) (P04150 whole entry, looked up, the tested form may be a part): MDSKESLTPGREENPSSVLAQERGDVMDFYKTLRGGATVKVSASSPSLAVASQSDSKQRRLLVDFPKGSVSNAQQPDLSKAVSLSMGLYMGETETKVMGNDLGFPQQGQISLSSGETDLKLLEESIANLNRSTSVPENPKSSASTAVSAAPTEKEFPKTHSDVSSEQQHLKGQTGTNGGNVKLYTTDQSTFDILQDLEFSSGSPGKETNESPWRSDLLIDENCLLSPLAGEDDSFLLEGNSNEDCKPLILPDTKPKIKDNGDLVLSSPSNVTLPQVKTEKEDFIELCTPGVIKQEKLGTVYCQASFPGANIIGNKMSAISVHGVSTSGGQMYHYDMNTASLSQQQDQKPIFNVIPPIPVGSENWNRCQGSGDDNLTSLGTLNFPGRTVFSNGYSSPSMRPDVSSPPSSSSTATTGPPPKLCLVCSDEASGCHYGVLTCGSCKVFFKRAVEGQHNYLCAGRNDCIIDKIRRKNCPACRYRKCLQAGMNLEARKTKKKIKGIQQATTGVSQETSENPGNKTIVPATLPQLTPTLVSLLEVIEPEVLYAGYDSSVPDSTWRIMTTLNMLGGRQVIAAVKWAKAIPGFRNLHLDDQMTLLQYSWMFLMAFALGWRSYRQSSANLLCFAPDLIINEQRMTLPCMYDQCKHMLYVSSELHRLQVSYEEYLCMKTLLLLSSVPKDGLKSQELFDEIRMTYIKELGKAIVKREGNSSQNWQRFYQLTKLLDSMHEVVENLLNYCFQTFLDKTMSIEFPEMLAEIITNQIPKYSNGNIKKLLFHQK

[4] = biological target: Glucocorticoid receptor (Homo sapiens) (UniProt P04150); experiment: GR-EFC Redistribution (AID 451; calls by dose curve; note: potency is the fitted concentration of half-maximal effect); conditions: CHO-K1 GR-EFC translocation, beta-gal luminescence, 2 h
Procedure, shortened: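 Translocation of GR-ED fusion to nuclear EA restores b-gal, read by luminescence after 1 h room-temperature detection. Engineered CHO-K1 biosensor cells, 1,000/well, exposed 2 h at 37 C to titrations up to 46 uM final.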

[5] = biological target: Mitogen-activated protein kinase 10 (Mus musculus) (UniProt Q61831); experiment: JNK3 AlphaScreen Assay (AID 530; active = well fitted curve in either direction with a large enough effect, not every such curve was filed as active;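 note: kinase came from lysate of stimulated human HepG2 cells; signal reports phosphorylation of biotinylated GST-cJun 1-79 at Ser73 with 10 µM ATP; % is set by controls: 0 for no effect and ±100 for the full control effect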); conditions: JNK3 lysate, c-Jun phosphorylation; series mostly up to 57.1 µM
Procedure, shortened: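 Kinase buffer: 20 mM Tris-HCl pH 7.6, 10 mM MgCl2, 1 mM DTT, 0.1 mM Na3VO4, 0.01% Tween-20; ATP 10 uM. Substrate biotin-GST-cJun(1-79), enzyme from activated HepG2 lysates. Detection by Ser73 phospho-antibody AlphaScreen.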

[6] = biological target: Cytochrome P450 3A4 (Homo sapiens) (UniProt P08684); experiment: qHTS Assay for Activators of Cytochrome P450 3A4 (AID 885); conditions: recombinant CYP3A4, Luciferin-PPXE luminescence, 60 min; series mostly up to 57.1 µM; note: nearly all actives have a fitted effect of over 65% in size
Chain of Cytochrome P450 3A4 (Homo sapiens) (P08684 whole entry, looked up): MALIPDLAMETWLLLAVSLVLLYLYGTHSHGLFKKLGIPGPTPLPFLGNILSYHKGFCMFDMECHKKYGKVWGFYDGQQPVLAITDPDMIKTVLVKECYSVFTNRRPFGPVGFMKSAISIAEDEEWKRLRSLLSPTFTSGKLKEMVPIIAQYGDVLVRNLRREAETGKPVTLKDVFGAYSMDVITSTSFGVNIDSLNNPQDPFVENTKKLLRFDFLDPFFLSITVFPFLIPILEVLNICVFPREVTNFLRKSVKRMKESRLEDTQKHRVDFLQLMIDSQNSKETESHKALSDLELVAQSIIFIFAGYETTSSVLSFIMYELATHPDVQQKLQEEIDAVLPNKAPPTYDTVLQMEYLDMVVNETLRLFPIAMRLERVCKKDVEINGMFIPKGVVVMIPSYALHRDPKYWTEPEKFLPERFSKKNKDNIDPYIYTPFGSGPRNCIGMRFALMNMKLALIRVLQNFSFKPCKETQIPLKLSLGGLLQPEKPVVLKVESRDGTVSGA
Procedure, shortened: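 Activators are scored by enhanced luminescence from CYP3A4 conversion of luciferin-PPXE (25uM, equal to KM) to luciferin, after 60 min at RT with an NADPH-regenerating system.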

[7] = qHTS Assay for Lipid Storage Modulators (AID 1519; calls by dose curve); conditions: Drosophila S3 cells, BODIPY lipid droplet/cell ratio, laser cytometry, cells loaded with oleic acid; for activity change, negative = inhibition: at 57.5 µM (top of the series)
Procedure, shortened: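 Cells seeded at 5,000 per well were treated with compounds over a concentration series and loaded with oleic acid (400 uM, as added). Lipid droplet fluorescence (488 nm excitation, 500-530 nm channel) was read by laser-scanning cytometry and normalized to 20 uM Triacsin C.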

[8] = Primary qHTS for small molecule stabilizers of the endoplasmic reticulum resident proteome: Secreted ER Calcium Modulated Protein (SERCaMP) assay (AID 1508630); conditions: SH-SY5Y GLuc-SERCaMP (Gaussia luciferase released on ER calcium loss) secretion, thapsigargin, luminescence; series mostly up to 38.4 µM; note: % is set by controls: 0 for no effect and ±100 for the full control effect
Procedure, shortened: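 The SH-SY5Y reporter protocol was run at 3 concentrations up to 38.3 uM (primary) or 11 concentrations (follow-up): 16 h compound, 100 nM thapsigargin for 4 h, then extracellular luciferase luminescence.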

[9] = biological target: Rap guanine nucleotide exchange factor 3 (Homo sapiens) (UniProt O95398); experiment: Confirmatory qHTS for agonist of cAMP-regulated guanine nucleotide exchange factor 3 (EPAC1) (AID 1645881); conditions: EPAC1 Rap1B BODIPY-GDP exchange fluorescence, 100% = cAMP control response; series mostly up to 154 µM;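 note: EPAC1 catalysed release of BODIPY-GDP from Rap1B seen as fluorescence loss; nearly all actives have a fitted effect of over 75% in size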
Chain of Rap guanine nucleotide exchange factor 3 (Homo sapiens) (O95398 whole entry, looked up): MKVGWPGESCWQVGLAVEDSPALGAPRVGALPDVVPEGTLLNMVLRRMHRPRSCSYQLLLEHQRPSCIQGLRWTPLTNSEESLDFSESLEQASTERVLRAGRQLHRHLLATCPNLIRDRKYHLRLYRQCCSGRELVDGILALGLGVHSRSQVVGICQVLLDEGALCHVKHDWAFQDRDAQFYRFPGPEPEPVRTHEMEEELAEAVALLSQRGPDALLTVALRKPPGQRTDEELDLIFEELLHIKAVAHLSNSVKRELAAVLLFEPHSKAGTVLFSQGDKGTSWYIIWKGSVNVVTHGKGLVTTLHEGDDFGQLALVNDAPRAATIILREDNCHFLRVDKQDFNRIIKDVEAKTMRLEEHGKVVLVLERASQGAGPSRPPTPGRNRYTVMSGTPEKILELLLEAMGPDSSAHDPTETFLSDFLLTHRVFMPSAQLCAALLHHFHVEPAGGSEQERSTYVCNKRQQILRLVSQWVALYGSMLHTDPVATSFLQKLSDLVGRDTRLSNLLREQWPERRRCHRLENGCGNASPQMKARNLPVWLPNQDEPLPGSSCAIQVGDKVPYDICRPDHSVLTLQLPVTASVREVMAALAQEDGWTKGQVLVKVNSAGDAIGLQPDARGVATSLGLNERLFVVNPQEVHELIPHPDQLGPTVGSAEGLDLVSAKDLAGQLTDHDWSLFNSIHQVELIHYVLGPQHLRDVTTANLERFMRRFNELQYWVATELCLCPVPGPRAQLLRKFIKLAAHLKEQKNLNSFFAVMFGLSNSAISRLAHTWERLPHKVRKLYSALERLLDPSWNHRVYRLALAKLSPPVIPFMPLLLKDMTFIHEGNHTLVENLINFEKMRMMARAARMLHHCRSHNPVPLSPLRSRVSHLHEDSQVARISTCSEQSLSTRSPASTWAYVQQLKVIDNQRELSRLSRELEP

[10] = biological target: Rap guanine nucleotide exchange factor 4 (Homo sapiens) (UniProt Q8WZA2); experiment: Confirmatory qHTS for antagonist of cAMP-regulated guanine nucleotide exchange factor 4 (EPAC2) (AID 1645885); conditions: EPAC2 Rap1B-BODIPY-GDP exchange fluorescence, biochemical; series mostly up to 114 µM; note: potency is the fitted concentration of half-maximal effect; nearly all actives have a fitted effect of over 25% in size
Chain of Rap guanine nucleotide exchange factor 4 (Homo sapiens) (Q8WZA2 whole entry, looked up): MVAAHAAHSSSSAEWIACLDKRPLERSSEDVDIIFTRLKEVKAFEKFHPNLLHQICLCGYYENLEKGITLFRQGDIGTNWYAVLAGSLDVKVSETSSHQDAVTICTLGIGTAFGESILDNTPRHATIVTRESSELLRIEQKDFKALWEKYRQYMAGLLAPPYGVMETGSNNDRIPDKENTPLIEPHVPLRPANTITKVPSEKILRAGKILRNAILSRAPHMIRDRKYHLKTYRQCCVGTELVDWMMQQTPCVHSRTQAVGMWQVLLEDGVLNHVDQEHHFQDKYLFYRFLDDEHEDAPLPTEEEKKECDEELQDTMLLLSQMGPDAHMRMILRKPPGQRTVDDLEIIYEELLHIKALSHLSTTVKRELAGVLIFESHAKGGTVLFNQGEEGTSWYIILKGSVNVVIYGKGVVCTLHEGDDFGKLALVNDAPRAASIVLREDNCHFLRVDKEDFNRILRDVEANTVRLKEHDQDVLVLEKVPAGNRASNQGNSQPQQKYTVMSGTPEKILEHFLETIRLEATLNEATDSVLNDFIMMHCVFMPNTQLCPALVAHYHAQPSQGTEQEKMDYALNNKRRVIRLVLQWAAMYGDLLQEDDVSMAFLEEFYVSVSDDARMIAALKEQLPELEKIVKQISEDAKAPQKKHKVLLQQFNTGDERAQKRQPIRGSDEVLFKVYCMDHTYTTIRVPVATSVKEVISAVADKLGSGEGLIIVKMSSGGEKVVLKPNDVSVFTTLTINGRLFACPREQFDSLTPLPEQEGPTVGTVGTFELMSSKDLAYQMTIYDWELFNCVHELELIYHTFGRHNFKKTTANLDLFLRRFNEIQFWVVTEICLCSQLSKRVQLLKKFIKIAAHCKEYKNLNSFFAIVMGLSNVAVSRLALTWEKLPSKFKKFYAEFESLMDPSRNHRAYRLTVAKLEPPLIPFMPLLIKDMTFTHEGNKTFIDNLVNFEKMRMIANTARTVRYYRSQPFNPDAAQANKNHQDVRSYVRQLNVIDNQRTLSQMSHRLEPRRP

[11] = biological target: Cytochrome P450 1A2 (Homo sapiens) (UniProt P05177); experiment: p450-cyp1a2 (AID 410; calls by dose curve; note: potency is the fitted concentration of half-maximal effect); conditions: recombinant CYP1A2, luciferin-ME demethylation, luminescence; series mostly up to 57 µM
Chain of Cytochrome P450 1A2 (Homo sapiens) (P05177 whole entry, looked up): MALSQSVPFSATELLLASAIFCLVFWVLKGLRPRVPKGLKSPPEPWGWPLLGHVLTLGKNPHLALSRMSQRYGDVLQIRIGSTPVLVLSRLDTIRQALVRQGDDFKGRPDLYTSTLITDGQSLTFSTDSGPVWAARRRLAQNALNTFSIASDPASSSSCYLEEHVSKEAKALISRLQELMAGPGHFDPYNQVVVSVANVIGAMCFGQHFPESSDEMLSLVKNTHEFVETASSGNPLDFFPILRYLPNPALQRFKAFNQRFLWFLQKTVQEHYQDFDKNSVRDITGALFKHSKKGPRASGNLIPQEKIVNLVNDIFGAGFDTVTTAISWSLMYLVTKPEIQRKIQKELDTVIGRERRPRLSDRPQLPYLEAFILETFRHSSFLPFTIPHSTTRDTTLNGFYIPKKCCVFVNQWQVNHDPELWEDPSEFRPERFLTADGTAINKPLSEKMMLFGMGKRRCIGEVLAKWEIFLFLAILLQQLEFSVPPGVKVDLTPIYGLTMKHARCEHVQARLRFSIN
Procedure, shortened: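 Read-out is luminescence from luciferin produced by CYP1A2 demethylation of Luciferin-ME (100uM, at Km). Detection reagent stopped the 60 min NADPH-dependent reaction; signals were normalized to 57 uM furafylline.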

[12] = NFAT Signaling Pathway (AID 444; active = well fitted curve in either direction with a large enough effect, not every such curve was filed as active;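 note: carbachol stimulus at about its EC50 of 1 µM final; % is set by controls: 0 for no effect and ±100 for the full control effect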); conditions: Jurkat NFAT-bla M1, carbachol, beta-lactamase ratio, 5 h; at 7.69 µM (top of the series) unless noted
Procedure, shortened: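 Read-out: CCF4 FRET ratio (460 nm/530 nm) after 1 h RT dye loading, used for %activity and AC50 from titration series. Cells: Jurkat NFAT-β-lactamase/M1 line, treated with compound plus 1 uM carbachol for 5 h, 37 °C.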

[13] = Stat Signaling Pathway (AID 446; active = well fitted curve in either direction with a large enough effect, not every such curve was filed as active); conditions: ME-180 (cervical carcinoma) SIE beta-lactamase reporter, IL-6 stimulated, 5 h; at 7.69 µM (top of the series) unless noted
Procedure, shortened: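 Emission at 460 and 530 nm (excitation 405 nm) reports SIE-controlled beta-lactamase in ME-180 cells. Cells received compound with 40 pM IL-6 for 5 hrs at 37 C; data scaled between 300 pM IL-6 and 125 nM JAK-inhibitor controls.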

[14] = biological target: 3',5'-cyclic-AMP phosphodiesterase 4B (Homo sapiens) (UniProt Q07343); experiment: qHTS Assay for Inhibitors of PDE-IV (AID 607; active = well fitted activation curve with a large enough effect in the main read-out, with a control signal flat, not every such curve was filed as active; note: % of control where 0% means no effect); conditions: HEK293 ACTOne CNG channel cells, membrane potential fluorescence; series mostly up to 22.9 µM
Procedure, shortened: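 The readout is membrane depolarisation from a cAMP-sensing CNG channel, detected with a potential dye at ex 535/em 590. Cells were HEK293-derived (endogenous PDE-IV) at 1000 cells/well, titrated up to 22.9 uM final.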

[15] = biological target: Rap guanine nucleotide exchange factor 3 (Homo sapiens) (UniProt O95398); experiment: Confirmatory qHTS for antagonist of cAMP-regulated guanine nucleotide exchange factor 3 (EPAC1) (AID 1645880); conditions: EPAC1 Rap1B-BODIPY-GDP exchange, fluorescence; series mostly up to 115 µM;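 note: plate controls were DMSO only for no effect and full effect of the ATA control for full effect; nearly all actives have a fitted effect of over 55% in size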
Procedure, shortened: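 Released BODIPY-GDP fluoresces less than Rap1-bound BODIPY-GDP; the signal is followed at 480/540 nm at 5-min intervals over 30 min, after 5 min at room temperature. Reactions contain 100 nM EPAC1, 250 nM RAP1B-BODIPY-GDP and 50 uM GDP; results are normalized to ATA and DMSO.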

[16] = biological target: Rap guanine nucleotide exchange factor 4 (Homo sapiens) (UniProt Q8WZA2); experiment: Confirmatory qHTS for agonist of cAMP-regulated guanine nucleotide exchange factor 4 (EPAC2) (AID 1645884); conditions: EPAC2 GEF activity, Rap1B-BODIPY-GDP fluorescence, percent relative to cAMP agonist control; series mostly up to 154 µM;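 note: nucleotide exchange releases bodipy-GDP from Rap1 and this lowers its fluorescence; % is set by controls: 0 for no effect and ±100 for the full control effect; nearly all actives have a fitted effect of over 65% in size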
[17] = biological target: Dual specificity protein kinase CLK4 (Homo sapiens) (UniProt Q9HAZ1); experiment: qHTS Assay for Inhibitors of CDC-like Kinase 4 (Kinase-Glo Assay) (AID 1770); conditions: recombinant Clk4, Kinase-Glo ATP depletion luminescence; series mostly up to 66.7 µM; note: nearly all actives have a fitted effect of over 65% in size; note: potency is the fitted concentration of half-maximal effect
Chain of Dual specificity protein kinase CLK4 (Homo sapiens) (Q9HAZ1 whole entry, looked up): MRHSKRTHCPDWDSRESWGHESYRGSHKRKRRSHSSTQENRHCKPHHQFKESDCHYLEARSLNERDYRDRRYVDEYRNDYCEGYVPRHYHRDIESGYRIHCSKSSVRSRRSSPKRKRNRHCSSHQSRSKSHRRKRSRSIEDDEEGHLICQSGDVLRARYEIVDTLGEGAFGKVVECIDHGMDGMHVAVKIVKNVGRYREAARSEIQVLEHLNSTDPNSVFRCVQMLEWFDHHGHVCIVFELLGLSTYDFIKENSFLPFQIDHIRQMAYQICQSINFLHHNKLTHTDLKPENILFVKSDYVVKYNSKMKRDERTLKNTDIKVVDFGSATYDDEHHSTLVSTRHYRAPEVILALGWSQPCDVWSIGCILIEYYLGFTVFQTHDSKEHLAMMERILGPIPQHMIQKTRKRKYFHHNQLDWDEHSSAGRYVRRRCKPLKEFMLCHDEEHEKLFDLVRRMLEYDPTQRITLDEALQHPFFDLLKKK
Procedure, shortened: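 Clk4 25 nM, RS peptide 100 uM, ATP 1 uM, pH 7.5 Tris, 10 mM MgCl2, 2.5 mM DTT; 4.5 h RT; ATP depletion read by Kinase-Glo luminescence.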

[18] = biological target: Dual specificity protein kinase CLK4 (Homo sapiens) (UniProt Q9HAZ1); experiment: qHTS Assay for Inhibitors of CDC-like Kinase 4 (ADP-Glo Assay) (AID 1771); conditions: recombinant CLK4, ADP-Glo luminescence; series mostly up to 80 µM; note: nearly all actives have a fitted effect of over 70% in size; note: potency is the fitted concentration of half-maximal effect
Procedure, shortened: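 In this ADP-Glo format, 1 uM ATP and 100 uM RS peptide served as substrates for 25 nM Clk4 in Mg2+/EGTA/DTT/Triton buffer; reactions ran 1 hr at room temperature before luminescent ADP quantification.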

[19] = biological target: Ubiquitin carboxyl-terminal hydrolase 1 (Homo sapiens) (UniProt O94782); experiment: Inhibitors of USP1/UAF1: Pilot qHTS (AID 504865); conditions: purified USP1/UAF1, Ub-rhodamine cleavage fluorescence; series mostly up to 54.9 µM; note: nearly all actives have a fitted effect of over 35% in size; note: potency is the fitted concentration of half-maximal effect
Chain of Ubiquitin carboxyl-terminal hydrolase 1 (Homo sapiens) (O94782 whole entry, looked up): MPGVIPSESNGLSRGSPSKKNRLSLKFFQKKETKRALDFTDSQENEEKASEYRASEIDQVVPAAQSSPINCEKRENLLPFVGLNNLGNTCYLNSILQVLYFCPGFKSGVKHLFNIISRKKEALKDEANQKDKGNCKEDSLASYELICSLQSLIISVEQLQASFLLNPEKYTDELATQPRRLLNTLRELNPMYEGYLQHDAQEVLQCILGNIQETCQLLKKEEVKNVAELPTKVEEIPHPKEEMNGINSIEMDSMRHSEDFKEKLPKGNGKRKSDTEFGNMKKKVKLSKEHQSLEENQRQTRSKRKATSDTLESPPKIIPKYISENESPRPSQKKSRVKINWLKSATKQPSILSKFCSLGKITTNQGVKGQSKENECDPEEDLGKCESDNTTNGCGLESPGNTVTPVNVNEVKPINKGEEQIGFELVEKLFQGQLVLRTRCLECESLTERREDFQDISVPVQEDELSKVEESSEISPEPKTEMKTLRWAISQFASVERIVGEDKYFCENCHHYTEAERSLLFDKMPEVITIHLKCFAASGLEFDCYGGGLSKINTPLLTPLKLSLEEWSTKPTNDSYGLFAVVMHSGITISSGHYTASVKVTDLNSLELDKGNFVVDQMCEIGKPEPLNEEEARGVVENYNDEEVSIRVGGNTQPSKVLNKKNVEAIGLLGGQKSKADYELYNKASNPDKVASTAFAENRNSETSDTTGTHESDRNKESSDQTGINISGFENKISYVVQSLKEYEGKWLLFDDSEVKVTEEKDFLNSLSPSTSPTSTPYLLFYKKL
Procedure, shortened: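 Enzyme-free wells gave the negative control, while test wells held 1nM USP1/UAF1 preincubated with compound for 15 min at room temperature. Ub-Rho at 150nM final started the reaction, and fluorescence at 480/540 nm was recorded kinetically.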

[20] = biological target: Dual specificity protein kinase CLK4 (Homo sapiens) (UniProt Q9HAZ1); experiment: qHTS Assay for Inhibitors of CDC-like Kinase 4 (ADP-FP Assay) (AID 1795); conditions: Transcreener ADP fluorescence polarization; series mostly up to 50 µM;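 note: recombinant human CLK4 phosphorylating RS repeat peptide at 1 µM ATP; % is set by controls: 0 for no effect and ±100 for the full control effect; nearly all actives have a fitted effect of over 60% in size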
Procedure, shortened: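 Kinase activity was followed as ADP output, converted from fluorescence polarization with a calibration curve. Reactions ran one hour at low ATP (1 uM) with RS peptide substrate.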

[21] = measured here: cell count channel max response
[22] = measured here: lipid channel max response

O=c1c(-c2cc(F)cc(F)c2)nc2cnc(N3CCNCC3)nc2n1Cc1cccs1
-33.5%: max response [7, 22]
active: activity change, negative = inhibition [2] 98% [activator] | Potency [10] 55.5 µM
-11.3%: max response [7, 21]
inactive: Potency [1] > 11.4 µM | Potency [3] > 9.22 µM | Potency [4] > 46 µM | outcome [5] | Potency [6] | activity change, negative = inhibition [7] -29.8% | Potency [8] | outcome [9]

O=c1cnc2cnc(Oc3cccc(Cl)c3)nc2n1Cc1ccc(F)cc1
inactive: Potency [1] > 11.4 µM | activity change, negative = inhibition [2] -16% | activity change, negative = inhibition [12] -9.66% | activity, negative = inhibition [13] -7.55% | Potency [3] > 9.22 µM | Potency [4] > 46 µM | outcome [5] | Potency [14] | Potency [6] | activity change, negative = inhibition [7] 3.63% | Potency [8] | Potency [15] | outcome [9] | outcome [16]
active: Potency [11] 15.8 µM
21.6%: max response [7, 22]
17.8%: max response [7, 21]

FC(F)(F)c1ccccc1-c1nc(N2CCOCC2)c2ccccc2n1
active: Potency [17] 25.1 µM | Potency [18] 14.1 µM | Potency [19] 31.6 µM
inactive: Potency [1] > 11.4 µM | activity change, negative = inhibition [12] -3.63% | activity, negative = inhibition [13] 2.43% | Potency [3] > 46 µM | Potency [4] > 46 µM | outcome [5] | Potency [6] | activity change, negative = inhibition [7] 6.74% | Potency [8] | Potency [15] | outcome [9] | outcome [16]
22.9%: max response [7, 21]
28.1%: max response [7, 22]

Cc1nc2cnc(Nc3ccccc3)nc2n(CCC#N)c1=O
-11.1%: max response [7, 21]
active: Potency [11] 0.631 µM
-20.1%: max response [7, 22]
inactive: Potency [1] > 11.4 µM | activity change, negative = inhibition [2] -11.3% | activity change, negative = inhibition [12] -3.1% | activity, negative = inhibition [13] -19.6% | Potency [3] > 9.22 µM | Potency [4] > 46 µM | outcome [5] | Potency [14] | activity change, negative = inhibition [7] -7.58% | Potency [17] | Potency [18] | Potency [20] | Potency [19] | Potency [8]

COc1ncc2nc(-c3ccccc3)c(=O)n(C)c2n1
active: Potency [11] 1.58 µM
inactive: Potency [1] > 11.4 µM | activity change, negative = inhibition [2] -19.1% | activity change, negative = inhibition [12] 11.3% | activity, negative = inhibition [13] -14.9% | Potency [3] > 9.22 µM | Potency [4] > 46 µM | outcome [5] | activity change, negative = inhibition [7] 6.24% | Potency [17] | Potency [18] | Potency [20] | Potency [19] | Potency [8]
24.3%: max response [7, 22]
20%: max response [7, 21]

O=c1c(-c2ccc(Cl)cc2)nc2cnc(N3CCOCC3)nc2n1C[C@H]1CCCO1
4.1%: max response [7, 21]
-3.15%: max response [7, 22]
active: Potency [11] 2 µM
inactive: Potency [1] > 11.4 µM | activity change, negative = inhibition [2] -9.09% | activity change, negative = inhibition [12] -5.22% | activity, negative = inhibition [13] -0.789% | Potency [3] > 9.22 µM | Potency [4] > 46 µM | outcome [5] | Potency [14] | activity change, negative = inhibition [7] -4.84% | Potency [17] | Potency [18] | Potency [20] | Potency [19] | Potency [8]
